From PubChem BioAssay
A selection: hits, their analogues and other compounds. The true share with any hit is near 3.4%.
APP 5'UTR act – APP 5'UTR luciferase reporter activation; SH-SY5Y APP 5'UTR luciferase reporter, luminescence; zero percent = DMSO vehicle wells; activation, % at 2 µM; 190,000 tested, 1% active; AID 1276;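 active means activation above a set limit, based on mean plus 3 SD of controls, cut at about 140% in these data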
hgDAF-12 ag – hgDAF-12 agonism, primary luciferase screen | HEK293 GAL4-hgDAF12 UAS-luciferase reporter, agonist luminescence; normalized to butyrate control | 370,000 tested, 1.8% active | activation, % at 6.8 µM | AID 687014;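 active means activation above a cutoff set at the mean of all screened compounds plus 3 SD, cut at about 10% in these data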
ssDAF12 agonist – S. stercoralis DAF-12 activation, primary screen. HEK293 ssDAF-12/GRIP1 lit1-tk-luc reporter, luminescence; % of 3 µM dafachronic acid response. activation, % at 6.8 µM. 370,000 tested, 1% active;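 active means activation above the mean over all tested compounds plus 3 SD, cut at about 0.9% in these data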
hcDAF12 agonist – H. contortus DAF-12 activation, primary screen. 370,000 tested, 1.4% active. activation, % at 6.8 µM. HEK293 hcDAF-12 lit1-tk-luc reporter, luminescence; 0% DMSO, 100% Δ7-dafachronic acid. AID 652067;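 active means activation above the mean of all tested compounds plus 3 SD, cut at about 5.5% in these data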
NF-kB neuron act – raises NF-kB expression in human neuronal cells; NF-kB reporter expression; active compounds read high; fold change at 12.5 µM; 190,000 tested, 1.6% active; in the data active means fold change above about 3.3
hgDAF12 ag – confirmation of H. glycines DAF-12 agonists. 3,300 tested, 80% active. shares compounds with hgDAF-12 ag. HEK293 GAL4-hgDAF12 luciferase reporter, agonist mode; percent of butyrate response. activation, % at 6.8 µM;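 active means mean activation over triplicate wells above the hit cutoff derived from the earlier primary screen, cut at about 11% in these data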
LXRb DAF12 ctr – activates human LXR-beta, counter-screen for DAF-12 agonists; shares compounds with hgDAF-12 ag; HEK293 Gal4-LXR luciferase reporter, 24 h; activation, % at 6.8 µM; 3,300 tested, under 10 active;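 active means mean activation of the triplicate above a set limit carried over from the primary screen, none filed active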
Target sequence (P55055 whole entry, looked up, the tested form may be a part): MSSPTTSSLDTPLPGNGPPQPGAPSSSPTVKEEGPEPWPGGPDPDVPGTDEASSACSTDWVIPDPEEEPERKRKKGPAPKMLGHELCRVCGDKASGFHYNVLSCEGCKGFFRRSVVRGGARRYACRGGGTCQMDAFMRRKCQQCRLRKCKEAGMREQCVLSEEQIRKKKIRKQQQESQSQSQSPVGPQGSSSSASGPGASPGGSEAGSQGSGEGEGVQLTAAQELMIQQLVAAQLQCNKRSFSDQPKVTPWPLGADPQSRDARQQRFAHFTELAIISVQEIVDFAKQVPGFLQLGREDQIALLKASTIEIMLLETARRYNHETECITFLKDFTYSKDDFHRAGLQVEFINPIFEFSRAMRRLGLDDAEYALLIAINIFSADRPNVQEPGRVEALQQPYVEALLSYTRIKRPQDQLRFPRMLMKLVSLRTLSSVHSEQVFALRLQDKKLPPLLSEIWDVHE
A number is an active result; 0 = inactive; - = no result given.

SMILES	APP 5'UTR act	hgDAF-12 ag	ssDAF12 agonist	hcDAF12 agonist	NF-kB neuron act	hgDAF12 ag	LXRb DAF12 ctr
O=C(Nc1ccccc1F)c1ccc2sc([C@@H]3O[C@H](CO)[C@H](O)[C@H](O)[C@H]3O)nc2c1	-	14	0	0	-	0	0
Cc1ccc(-c2cc(C(=O)NN=Cc3ccc(-c4ccccc4)cc3)[nH]n2)cc1C	-	0	0	0	-	-	-
O=C(NC1CCCCC1)O[C@H]1CC[C@@]23CCCN2C(=O)CCC[C@H]3C1	-	0	0	0	-	-	-
Cc1nc2ccc(OC(=O)c3ccccc3)cc2s1	-	0	0	0	-	-	-
O=C(CCCN1CCOCC1)c1ccc2c(c1)OCCO2	0	17	0	0	0	14	0
C=CCN1C(=O)[C@@H](CC(=O)N2CCCC2)[C@]2(C(=O)OC)CCCCC=C12	-	0	0	0	-	-	-
COc1cccc(Nc2nnc(SCN3C(=O)c4ccccc4C3=O)s2)c1	0	0	0	0	0	-	-
CCCCNc1ncnc2c1cnn2-c1ccccc1	0	20	0	0	5.7	17	0
O=C(Nc1ccccc1)c1cc2ccccc2c(=O)s1	0	18.0	0	0	0	14.5	0
O=C(Cc1ccccc1)NC(=S)Nc1ccc2oc(-c3ccccc3F)nc2c1	0	0	0	0	0	-	-
Nc1nc(Nc2ccccc2F)sc1C(=O)c1ccccc1	-	19	0	0	-	19	0
Oc1ccccc1C=Nc1ccccc1-c1nc2ccccc2[nH]1	0	18	0	0	0	0	0
CCOC(=O)Nc1ccc2c(c1)C(=NO)c1ccccc1-2	-	18	0	0	-	13	0
COc1ccc(C(O)c2ncc(-c3ccccc3F)[nH]2)cc1 (configuration not stated)	-	0	0	0	-	-	-
CC(C)c1cc(O)c(-c2ccccc2)c(=O)n1-c1ccc(Cl)cc1	-	0	0	0	-	-	-
CC(=O)CSc1ccc(-c2nc3cc(C)c(C)cc3[nH]2)cn1	0	0	0	0	0	-	-
CN(C)c1ccc(/C=C2\CCCc3c2nc2ccccc2c3C(=O)O)cc1	-	13	1.6	5.7	-	13	0
Cc1cccc(-c2cc(N)n(-c3ccccc3)n2)c1	152.4	17.6	0	0	5.48	20.8	0
C[C@H]1[C@@H](NC(=O)c2ccc(O)cc2)CC[C@@]23CCCN2C(=O)CCC[C@@H]13	-	0	0	0	-	-	-
Cc1cccc(-c2cnn(-c3ccccc3)c2N)c1	-	0	0	0	-	-	-
O=C(O)CCS(=O)(=O)c1ccccc1Cl	0	16.6	0	0	0	0	0
CC(=O)c1ccc(NC(=O)C2CC(=O)N(Cc3ccccc3)C2)cc1 (configuration not stated)	0	14	0	0	0	0	0
Cc1cc(C)n2nc(SCC(=O)Nc3ccc(O)cc3)nc2n1	-	15	0	0	-	0	0
N#CC1CC(c2ccccc2)=NN1c1ccccc1[N+](=O)[O-] (configuration not stated)	0	16	0	0	0	13	0
Cc1ccc2oc(-c3ccco3)cc(=O)c2c1	0	14	0	0	0	17	0
SMILES	APP 5'UTR act	hgDAF-12 ag	ssDAF12 agonist	hcDAF12 agonist	NF-kB neuron act	hgDAF12 ag	LXRb DAF12 ctr
O=C(N/N=C/c1ccc(Cl)cc1Cl)c1ccc2nc[nH]c2c1	-	0	0	0	-	-	-
O=C(O)c1cc(N/N=C/c2ccc(OCc3ccccc3)cc2)ccc1Cl	0	0	0	0	0	-	-
Cc1c(OC(C)C(=O)NC(Cc2c[nH]c3ccc(O)cc23)C(=O)O)ccc2c1oc(=O)c1ccccc12 (configuration not stated)	-	0	0	0	-	-	-
O=C(Nc1cc(Cl)ccc1N1CCOCC1)c1ccc(Br)o1	-	0	0	0	-	-	-
CC(=O)Nc1cccc(C(=O)N/N=C/c2ccccc2F)c1	0	14	0	0	0	20	0
O=C(/C=C/c1ccccc1O)c1ccccc1	-	0	0	0	-	-	-
O=C1C=C(N2CCCCCC2)C(=O)N1c1ccc(Cl)cc1	-	15	0	0	-	0	0
Cc1cccc(-c2nnc(-c3ccccc3)o2)c1	0	13	0	0	0	16	0
COc1ccc(/C=C2\SC(=O)N(CCc3nnc(N)s3)C2=O)cc1	-	16	0	0	-	0	0
